Measured values reported in PubChem BioAssay AID1159580 (chemical genetic matrix, 2015).
In all, about 5,500 compounds went through this assay and about 2,000 (36%) were called active. About 18% were inconclusive and are not listed. No stated cut-off is given here; in the data, active means normalized growth mostly below about 0.91 (no sharp cut-off); inconclusive means no clear call, values can overlap the other calls; inactive means mostly above about 0.92. The list shows a part of the results.

Experiment: chemical genetic growth profiling, strain panel (AID 1159580);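 further: tested at 20 µM; growth read once vehicle control cultures reached saturation at 30 °C; 1 = growth at the plate median or of vehicle wells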
Conditions: growth OD

Measured: normalized growth

COc1cc2c(cc1OC)Cc1cc(OC)c(OC)cc1Cc1cc(OC)c(OC)cc1C2
inactive: S. cerevisiae deletion strains, locus YJR066W, strain TOR1, stronger effect = lower value 0.974 | S. cerevisiae deletion strains, locus YJR075W, strain HOC1, stronger effect = lower value 1.02 | S. cerevisiae deletion strains, locus YKL009W, strain mrt4, stronger effect = lower value 0.942 | S. cerevisiae deletion strains, locus YKL068W, stronger effect = lower value 1.02 | S. cerevisiae deletion strains, locus YKL085W, strain MDH1 (second series), stronger effect = lower value 0.927 | S. cerevisiae deletion strains, locus YKL085W, strain MDH1, stronger effect = lower value 0.927 | S. cerevisiae deletion strains, locus YKL160W, strain elf1, stronger effect = lower value 1.02 | S. cerevisiae deletion strains, locus YKL190W, strain CNB1, stronger effect = lower value 0.992 | S. cerevisiae deletion strains, locus YKR001C, strain vps1, stronger effect = lower value 1.04 | S. cerevisiae deletion strains, locus YKR026C, strain gcn3, stronger effect = lower value 1 | S. cerevisiae deletion strains, locus YKR091W, strain srl3, stronger effect = lower value 1.03 | S. cerevisiae deletion strains, locus YLL001W, strain dnm1, stronger effect = lower value 1.01 | S. cerevisiae deletion strains, locus YLL026W, stronger effect = lower value 1.04 | S. cerevisiae deletion strains, locus YLL041C, strain sdh2, stronger effect = lower value 1.03 | S. cerevisiae deletion strains, locus YLR027C, strain aat2, stronger effect = lower value 1.03 | S. cerevisiae deletion strains, locus YLR039C, strain RIC1, stronger effect = lower value 1.05 | S. cerevisiae deletion strains, locus YLR058C, strain SHM2, stronger effect = lower value 1.02 | S. cerevisiae deletion strains, locus YLR102C, strain apc9, stronger effect = lower value 1.03 | S. cerevisiae deletion strains, locus YLR113W, strain HOG1, stronger effect = lower value 1.05 | S. cerevisiae deletion strains, locus YLR221C, strain rsa3, stronger effect = lower value 1.04 | S. cerevisiae deletion strains, locus YLR258W, strain gsy2, stronger effect = lower value 1.03 | S. cerevisiae deletion strains, locus YLR262C, strain YPT6 (second series), stronger effect = lower value 1.05 | S. cerevisiae deletion strains, locus YLR262C, strain YPT6, stronger effect = lower value 1.08 | S. cerevisiae deletion strains, locus YLR268W, strain sec22, stronger effect = lower value 1.04 | S. cerevisiae deletion strains, locus YLR320W, strain mms22, stronger effect = lower value 1.03 | S. cerevisiae deletion strains, locus YLR330W, strain CHS5, stronger effect = lower value 1.01 | S. cerevisiae deletion strains, locus YLR342W, strain FKS1 (second series), stronger effect = lower value 1 | S. cerevisiae deletion strains, locus YLR342W, strain FKS1, stronger effect = lower value 1.04 | S. cerevisiae deletion strains, locus YLR357W, strain rsc2, stronger effect = lower value 1.05 | S. cerevisiae deletion strains, locus YLR370C, strain arc18, stronger effect = lower value 1.03 | S. cerevisiae deletion strains, locus YLR371W, strain rom2, stronger effect = lower value 1.03 | S. cerevisiae deletion strains, locus YLR384C, strain iki3, stronger effect = lower value 1.03 | S. cerevisiae deletion strains, locus YLR418C, strain cdc73, stronger effect = lower value 1.04 | S. cerevisiae deletion strains, locus YML016C, strain PPZ1, stronger effect = lower value 1.01 | S. cerevisiae deletion strains, locus YML032C, strain rad52, stronger effect = lower value 1.01 | S. cerevisiae deletion strains, locus YML120C, strain ndi1, stronger effect = lower value 1.02 | S. cerevisiae deletion strains, locus YML124C, strain tub3, stronger effect = lower value 1.06 | S. cerevisiae deletion strains, locus YMR058W, strain fet3, stronger effect = lower value 1.03 | S. cerevisiae deletion strains, locus YMR078C, strain ctf18, stronger effect = lower value 1.04 | S. cerevisiae deletion strains, locus YMR125W, strain sto1, stronger effect = lower value 1.05 | S. cerevisiae deletion strains, locus YMR129W, stronger effect = lower value 1.04 | S. cerevisiae deletion strains, locus YMR205C, strain PFK2, stronger effect = lower value 1.05 | S. cerevisiae deletion strains, locus YMR223W, strain ubp8, stronger effect = lower value 1.03 | S. cerevisiae deletion strains, locus YMR231W, strain pep5, stronger effect = lower value 1.03 | S. cerevisiae deletion strains, locus YMR263W, strain SAP30, stronger effect = lower value 1.01 | S. cerevisiae deletion strains, locus YMR307W, strain GAS1, stronger effect = lower value 1.04 | S. cerevisiae deletion strains, locus YNL067W, strain RPL9B, stronger effect = lower value 1.03 | S. cerevisiae deletion strains, locus YNL071W, strain lat1, stronger effect = lower value 1.03 | S. cerevisiae deletion strains, locus YNL183C, strain NPR1, stronger effect = lower value 0.956 | S. cerevisiae deletion strains, locus YNL209W, strain ssb2, stronger effect = lower value 1.03 | S. cerevisiae deletion strains, locus YNL233W, strain BNI4, stronger effect = lower value 1.01 | S. cerevisiae deletion strains, locus YNL248C, strain rpa49, stronger effect = lower value 1.03 | S. cerevisiae deletion strains, locus YNL250W, strain rad50, stronger effect = lower value 1.04 | S. cerevisiae deletion strains, locus YNL271C, strain bni1, stronger effect = lower value 1.02 | S. cerevisiae deletion strains, locus YNL298W, strain CLA4, stronger effect = lower value 1.02 | S. cerevisiae deletion strains, locus YNL307C, strain MCK1, stronger effect = lower value 1.03 | S. cerevisiae deletion strains, locus YNL322C, strain KRE1 (second series), stronger effect = lower value 1.05 | S. cerevisiae deletion strains, locus YNL322C, strain KRE1, stronger effect = lower value 1.03 | S. cerevisiae deletion strains, locus YNR049C, strain mso1, stronger effect = lower value 1.03 | S. cerevisiae deletion strains, locus YNR052C, strain pop2, stronger effect = lower value 1.02 | S. cerevisiae deletion strains, locus YOL012C, strain htz1 0.876 | S. cerevisiae deletion strains, locus YOL147C, strain pex11, stronger effect = lower value 1.02 | S. cerevisiae deletion strains, locus YOR001W, strain rrp6, stronger effect = lower value 1.02 | S. cerevisiae deletion strains, locus YOR061W, strain CKA2, stronger effect = lower value 1.01 | S. cerevisiae deletion strains, locus YOR069W, strain VPS5, stronger effect = lower value 1.01 | S. cerevisiae deletion strains, locus YOR070C, strain gyp1, stronger effect = lower value 1.03 | S. cerevisiae deletion strains, locus YOR080W, strain dia2, stronger effect = lower value 1.04 | S. cerevisiae deletion strains, locus YOR083W, strain WHI5, stronger effect = lower value 1.01 | S. cerevisiae deletion strains, locus YOR106W, strain vam3, stronger effect = lower value 1.07 | S. cerevisiae deletion strains, locus YOR136W, strain idh2, stronger effect = lower value 1.05 | S. cerevisiae deletion strains, locus YOR144C, strain elg1, stronger effect = lower value 1.04 | S. cerevisiae deletion strains, locus YOR184W, strain ser1, stronger effect = lower value 1.03 | S. cerevisiae deletion strains, locus YOR231W, strain MKK1, stronger effect = lower value 1.04 | S. cerevisiae deletion strains, locus YOR265W, strain rbl2, stronger effect = lower value 1.02 | S. cerevisiae deletion strains, locus YOR270C, strain vph1, stronger effect = lower value 1.03 | S. cerevisiae deletion strains, locus YOR290C, strain snf2, stronger effect = lower value 0.995 | S. cerevisiae deletion strains, locus YOR316C, strain cot1, stronger effect = lower value 1.02 | S. cerevisiae deletion strains, locus YPL051W, strain arl3, stronger effect = lower value 1.02 | S. cerevisiae deletion strains, locus YPL055C, strain LGE1, stronger effect = lower value 1.03 | S. cerevisiae deletion strains, locus YPL078C, strain atp4, stronger effect = lower value 1.03 | S. cerevisiae deletion strains, locus YPL106C, strain sse1, stronger effect = lower value 1.06 | S. cerevisiae deletion strains, locus YPL240C, strain hsp82, stronger effect = lower value 1.02 | S. cerevisiae deletion strains, locus YPL256C, strain CLN2, stronger effect = lower value 1.06 | S. cerevisiae deletion strains, locus YPR119W, strain clb2, stronger effect = lower value 1 | S. cerevisiae deletion strains, locus YPR141C, strain kar3, stronger effect = lower value 1.03 | S. cerevisiae deletion strains, locus YPR163C, strain tif3, stronger effect = lower value 1.03 | S. cerevisiae deletion strains, locus YPR167C, strain met16, stronger effect = lower value 1.03 | S. cerevisiae deletion strains, strain wtn01, stronger effect = lower value 1.04 | S. cerevisiae strains, strain wild type, stronger effect = lower value 1.03
